From PubChem BioAssay AID827 (SRMLSC, 2007)
Screen size: about 140,000 compounds; about 1,700 (1.2%) were called active. The full list was thinned out, with actives kept by preference. Values without a mark were called inactive.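 Rule for the calls: active = viability at or below a set limit, 4 SD under the median of all tested compounds (cut at about 3.7% in these data); inactive = the rest.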

Assay: viability loss in PTEN-deleted colon tumor cells – cell-based, HCT116, CellTiter-Glo, primary screen (AID 827);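 note: PTEN knockout HCT116 line with beta catenin targeted HCT116 as companion control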
Conditions: HCT116 PTEN-null viability, 60 h, at 10 µM, stronger effect = lower value

| Compound | viability |
| --- | --- |
| COc1cccc2c1CCC(NC(C)=O)C2=O (stereo not given) | 86% |
| O=C(O)C1CC(=O)N(Cc2cccnc2)C1 (stereo not given) | 100% |
| O=C(NCCc1ccccn1)c1cc(-c2ccc(Cl)cc2)nc2ccccc12 | 98.1% |
| C/C(=N/NC(=O)C1COc2ccccc2O1)c1ccco1 (stereo not given) | 96.5% |
| O=C(Cc1ccc(Cl)c(Cl)c1)Nc1ccc(SC(F)F)cc1 | 26.6% |
| N=C(N)SCc1cccc2ccccc12 | 87.8% |
| c1ccc2c(c1)CSc1sccc1C2=C1CCNCC1 | 4.26% |
| Cc1cccc2cc(CN(Cc3cccs3)C(=S)NCc3ccco3)c(=O)[nH]c12 | 72.6% |
| Cn1cc(C(=O)NCc2ccccc2F)cn1 | 102% |
| O=C(COC(=O)[C@H](Cc1ccccc1)NC(=O)c1cccs1)Nc1cc(F)ccc1F | 91.4% |
| CCn1c(=O)cc(SCC(=O)NCCC2=CCCCC2)c2ccccc21 | 91.3% |
| CCCC(NS(=O)(=O)c1ccc(OC)cc1)C(=O)O (stereo not given) | 91.3% |
| CC(NC(=O)c1cccc2ccccc12)c1ccc2c(c1)CCCC2 (stereo not given) | 25.1% |
| O=C1/C(=C\c2cccnc2)CN(Cc2ccccc2)C/C1=C\c1cccnc1 | 1.06% (active) |
| COc1cccc2cc(C(=O)N3CCN(C(=O)c4ccccc4)CC3)c(=O)oc12 | 87.7% |
| CC1CCCCN1C(=S)NCc1ccccc1 (stereo not given) | 94.7% |
| CC(=O)NC(C)c1nc2ccccc2n1Cc1ccccc1F (stereo not given) | 102% |
| CCCCc1nc(NCc2ccccc2)c(C#N)c2c1CCCC2 | 82.1% |
| COc1cccc2cc(C(=O)N(C)C)c(=O)oc12 | 1.64% (active) |
| CCC(C)(NC(=O)c1ccccn1)C(=O)NC1CCCCC1 (stereo not given) | 105% |

| Compound | viability |
| --- | --- |
| CC(=O)c1c(N2CCN(c3ccc(F)cc3)CC2)nc(=S)n(-c2ccccc2)c1C | 93% |
| N#CCSc1nc2ccccc2c(=O)n1-c1ccccc1 | 90.5% |
| CSCCC(NC(=O)COc1ccccc1)C(=O)Nc1ccc(C)cc1 (stereo not given) | 96.1% |
| COCCCNC(=O)Cn1cc(/C=C(\C#N)C(=O)N2CCN(c3ccccc3)CC2)c2ccccc21 | 86.2% |
| Cc1nc2ccccc2cc1O | 103% |
| Cc1ccc(/C=C/C(=O)Nc2cc(S(=O)(=O)N3CCCCCC3)ccc2OCC(F)(F)F)o1 | 75.3% |
| CCOC(=O)c1c(C)[nH]c(=S)c(C#N)c1-c1ccccc1 | 102% |
| c1ccc2[nH]c(NCCN3CCOCC3)nc2c1 | 103% |
| CC1CCN(C(=S)NC2CC3CCC2C3)CC1 (stereo not given) | 95.9% |
| CCCc1cc(-c2nc(-c3ccc(C)cc3)cs2)ccn1 | 26.2% |
| N=C1C(=O)OCC1c1ccccc1NC(=O)CN1CCCCC1 (stereo not given) | 83.9% |
| O=C(NCCOCc1ccc(Cl)cc1)c1ncn[nH]1 | 101% |
| COC(=O)c1c(NC(=O)CN2CCN(S(=O)(=O)c3ccccc3[N+](=O)[O-])CC2)sc2c1CCC(C)C2 (stereo not given) | 93.5% |
| CC(C)(C)C(=O)N1CCC[C@@]1(CO)C(=O)O | 93.1% |
| CC(C)CCN1C(=O)c2ccc(C(=O)Nc3cccc(S(N)(=O)=O)c3)cc2C1=O | 88.8% |
| CC(=O)NCCC(=O)Nc1nc(C)c(Cc2ccc3c(c2)OCO3)s1 | 99.8% |
| COc1cccc(N(C(=O)C2COc3ccccc3O2)C(C(=O)NC2CCCCC2)c2ccc(O)cc2)c1 (stereo not given) | 56.8% |
| O=C(Nc1c2c(nc3ccccc13)CCCC2)c1ccccc1Br | 86.9% |
| CCOC(=O)/C(N=Nc1cc(C(=O)O)cc(C(=O)O)c1)=C(\O)CCl | 101% |
| COc1ccc(C(CCN(Cc2ccc(OC)c(OC)c2)C(=O)CCl)c2ccccc2)cc1 (stereo not given) | 1.54% (active) |

| Compound | viability |
| --- | --- |
| CSCC[C@H](NC(=O)OC(C)(C)C)C(=O)N/N=C/c1cc2ccc(C)cc2nc1Cl | 1.55% (active) |
| O=C(Cc1ccccc1)Nc1cccc(C(=O)N/N=C/c2ccco2)c1 | 92.6% |
| COc1ccc2nc(Nc3nc4ccc(NC(C)=O)cc4s3)sc2c1 | 1.64% (active) |
| CCCNC(=O)NC(=O)COC(=O)CC(NC(N)=O)c1ccc(Cl)cc1 (stereo not given) | 103% |
| Cc1cc(Cl)ccc1NC(=S)N1CCC(C(N)=O)(N2CCCCC2)CC1 | 88.6% |
| CCn1cc(/C=C2/SC(=S)NC2=O)c(C)n1 | 103% |
| CC(C)(C)CC(C)(C)NCC(O)COCCOc1ccc(Br)cc1 (stereo not given) | 1.74% (active) |
| CC(C[N+](C)(C)C)OC(N)=O (stereo not given) | 1.03% (active) |
| CC1(C)C2CC=C(/C=N/NC(=O)c3ccc(Cl)cc3)C1C2 (stereo not given) | 90.5% |
| Cc1cccc(OCC(=O)NC(=S)Nc2ccccc2N2CCOCC2)c1 | 99.9% |
| CCC(=O)/C=C1\Sc2ccccc2N1CC | 95.3% |
| Cc1ccc(C2=N/C(=C\c3ccc(OS(=O)(=O)c4ccc(C)cc4)cc3)C(=O)O2)cc1 | 92.6% |
| O=C1NC(c2ccccc2)CCC1(Cl)Cl (stereo not given) | 95.3% |
| COc1cc(/C=N\NC(=O)CNC(=O)c2cccc([N+](=O)[O-])c2)ccc1O | 98.5% |
| COc1cccc(/C=N/Nc2ncc(C(F)(F)F)cc2Cl)c1O | 2.37% (active) |
| O=C(NCCN1CCN(Cc2ccccc2)CC1)c1cc2c(=O)[nH]c3ccccc3c2s1 | 2.62% (active) |
| Cc1ccc(Oc2cc(NC(=O)CCCn3nc(C)c([N+](=O)[O-])c3C)cc([N+](=O)[O-])c2)cc1 | 71.1% |
| CCc1ccccc1NC(=O)CN(C)C(=O)COc1ccc(C)nc1[N+](=O)[O-] | 95.3% |
| CCC(=O)Nc1ccc(C(=O)Nc2ccc3c(c2)C(=O)N(CC2CCCO2)C3=O)cc1 (stereo not given) | 107% |
| CNc1nc(Nc2ccc(C)c(Cl)c2)nc(N)c1[N+](=O)[O-] | 2.94% (active) |
